Results on 40 molecules are retold here after PubChem BioAssay (NCATS).

Each structure is given as a SMILES string. Where “and” joins values, the source holds several entries; their conditions need not be identical. Equal entries are not always repeated. Records with an inconclusive call do not appear. Values without a mark were called inactive. The call rests on the fitted dose curve; in most records, active means well fitted inhibition curve with a large enough effect in the signal ratio, with a control signal flat (not every such curve was filed as active); inconclusive means small, poorly fitted or top-dose-only effect, or effect the other way, or a change in a side signal; inactive means flat fitted curve, though single readings scatter; the % refers to the signal ratio.
On the % scale 0 is the no-effect control and ±100 the full control effect.

Chain of Thyroid hormone receptor beta (Homo sapiens) (P10828 whole entry, looked up): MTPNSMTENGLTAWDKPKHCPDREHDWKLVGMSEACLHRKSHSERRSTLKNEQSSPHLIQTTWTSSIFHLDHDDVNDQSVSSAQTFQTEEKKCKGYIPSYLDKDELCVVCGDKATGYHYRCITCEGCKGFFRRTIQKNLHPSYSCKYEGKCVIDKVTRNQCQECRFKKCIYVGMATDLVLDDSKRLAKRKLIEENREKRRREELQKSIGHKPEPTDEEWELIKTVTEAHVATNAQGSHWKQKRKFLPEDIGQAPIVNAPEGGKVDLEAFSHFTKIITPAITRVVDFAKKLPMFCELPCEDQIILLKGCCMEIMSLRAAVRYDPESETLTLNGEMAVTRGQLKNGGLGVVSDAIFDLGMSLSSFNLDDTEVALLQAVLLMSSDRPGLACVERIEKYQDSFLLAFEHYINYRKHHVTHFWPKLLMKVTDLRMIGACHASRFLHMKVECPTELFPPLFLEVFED

The experiment addresses Thyroid hormone receptor beta (Homo sapiens) (UniProt P10828). In words: qHTS assay for small molecule antagonists of thyroid hormone receptor beta signaling (AID 588547).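 Further: cells stimulated with 0.4 nM T3 agonist during compound exposure; series mostly up to about 77 µM.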 Particulars: TR-UAS-bla HEK293, beta-lactamase ratio, antagonist mode, 18 h. From the text:
NIH Chemical Genomics Center [NCGC] U.S. Environmental Protection Agency [EPA] National Institutes of Environmental Health Sciences [NIEHS] National Toxicology Program [NTP] NCGC Assay Overview Thyroid hormone receptor (TR) belongs to nuclear hormone receptor superfamily. There are two subtypes for TR: TR-alpha and TR-beta. TR-beta plays a major role in regulating plasma cholesterol levels and it mediates the biological activities of thyroid hormone. Screening environmental chemicals on TR-beta signaling will provide important information for the mechanism of compound action.
NCGC Assay Protocol Summary Using a beta-lactamase reporter-gene under control of the TR response element, a cell-based assay [GeneBLAzer TR-UAS-bla-GripTite assay developed by Invitrogen] was used to measure TR-beta signaling in antagonist mode. TR-UAS-bla-GripTite HEK 293 cells were used with assay medium containing 2% charcoal/dextran FBS, 0.1 mM NEAA and 1 mM sodium pyruvate. The assay was performed in clear bottom black Greiner 1536-well plates. Library compounds were measured for their ability to inhibit the reporter gene activity. Compounds were screened in a titration series in 1536-well format. The fluorescence intensity (405 nm excitation, 460/530 nm emission) was measured using an EnVision plate reader. […] Concentration-response titration points for each compound were fitted to the Hill equation yielding concentrations of half-maximal inhibition (IC50) and maximal response (efficacy) values. qHTS protocol for TR-beta beta-lactamase assay in antagonist mode [Step] [Parameter] [Value] [Description] 1. Reagent; 5 uL; 2500 cells/well 2. Incubation; 37 C for 4 hrs 3. Compounds; 23 nL; 0.59 nM to 92 uM 4. Controls (DMSO); 23 nL 5. Agonist (Stimulator); 1uL; T3 at 0.4nM (final) concentrations 6. Incubation; 37 C for 18 hrs 7. Detection reagent; 1 uL of CCF4-dye 8. Incubation; RT for 2 hrs 9. Detection; Fluorescence; Envision plate reader
For the molecule `COc1ccc(C(=O)Nc2ccccc2)cc1[N+](=O)[O-]`, the activity change % (negative = inhibition) is 2.48%.
In the case of `C=CC(C)(O)CCCC(C)CCCC(C)CCCC(C)C` (stereo not given), the activity change % (negative = inhibition) was 8.61%.
The figure for `CCNC(=S)NCC` is -1.42%.
The figure for `CC(C)(C)C(=O)C1C(=O)c2ccccc2C1=O` is 12.3%; for `c1ccc(CSCc2ccccc2)cc1` it is -5.66%.
The value for `COc1cc(-c2ccc(N=C=O)c(OC)c2)ccc1N=C=O` was -7.61%; that for `CCOC(=O)C1OC1c1ccccc1` (stereo not given) was 6.36%; that for `COc1ccc(C)cc1N` was -19.2%.
For the molecule `O=[N+]([O-])c1ccc(F)cc1F`, the activity change % (negative = inhibition) is 0.277%.
The figure for `Oc1c(Cl)cc(Cl)c(Cl)c1Cl` is -15.9% and 13.1%; for `Cc1ccc2ccc3cccc4ccc1c2c34` it is 1.52%.
Take `O=[N+]([O-])c1cccc(I)c1`: the activity change % (negative = inhibition) was -8.55%.
The value for `c1ccc2ncccc2c1` was 3.38%; that for `Oc1ccc(O)c2c(O)cccc12` was -24.9%.
The figure for `O=c1[nH]ncc2ccccc12` is -18.2%; for `CN(C)c1ccc(C(=N)c2ccc(N(C)C)cc2)cc1` it is -25.2%; for `CCCCC(CC)COC(=O)COc1ccc(Cl)cc1Cl` (stereo not given) it is -2.67% and 4.45%.
Turning to `CC(C)COC(=O)COc1cc(Cl)c(Cl)cc1Cl`, the activity change % (negative = inhibition) was 14.2%.
Turning to `O=C(O)c1cc(N=Nc2ccc([N+](=O)[O-])cc2)ccc1O`, the activity change % (negative = inhibition) was 12.8%.
The value for `CN(C)c1ccc(Cc2ccc(N(C)C)cc2)cc1` was 1.5%; that for `S=C(NC1CCCCC1)NC1CCCCC1` was 30%; that for `CC(=O)c1ccc(Cl)c(Cl)c1Cl` was -12.3%.
The value for `CCCCCCCCC1CO1` (stereo not given) was 2.22%; that for `CC(CCC(=O)O)(c1ccc(O)cc1)c1ccc(O)cc1` was -0.624%; that for `CCCCC(CC)COCCCN` (stereo not given) was 3.53%.
The figure for `CC(C)S` is 11.8%; for `Oc1ccc2c(c1)OCO2` it is 5.85%; for `CCCCCCc1ccc(-c2ccc(C#N)cc2)cc1` it is 6.73%.
With `CCc1ccc(C(c2ccc(CC)cc2)C(Cl)Cl)cc1`, the activity change % (negative = inhibition) was 13.5%.
As to `CCOc1ccc2nc(N)sc2c1`, the activity change % (negative = inhibition) was -4.05%.
For `Cc1cccnc1`, the activity change % (negative = inhibition) was 13.1%.
The value for `c1cc2c3c(c1)ccc1cccc(c13)C2` was -0.0299%.
The value for `NC(=O)c1ccc([N+](=O)[O-])cc1` was -17.4%.
The figure for `CC(=O)OCc1ccc2c(c1)OCO2` is -11.5%.
As for `Brc1cc(Oc2cc(Br)c(Br)c(Br)c2Br)c(Br)c(Br)c1Br`, the activity change % (negative = inhibition) is 1.8% and 9.48%.
For the molecule `O=C(Cl)c1ccc([N+](=O)[O-])cc1`, the activity change % (negative = inhibition) was 12%.
With `CCCCC(CC)COP(=O)(OCC(CC)CCCC)OCC(CC)CCCC` (stereo not given), the activity change % (negative = inhibition) is -23.6%.
The value for `C=CC1CO1` (stereo not given) was 4.27%; that for `Cc1ccccc1OCC1CO1` (stereo not given) was -11%.
The figure for `Clc1nc2ccccc2nc1Cl` is -2.15%.
